NPC1 prom act – activates the NPC1 promoter. Potency, µM (highest dose often 9.22 µM), hits mostly activators. 320,000 tested, 2.4% active. Huh7 NPC1 promoter luciferase reporter, 24 h; further: nearly all actives have a fitted effect of over 60% in size
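Stably transfected Huh7 (NPC1 promoter→luciferase), 1500 cells/well in Opti-MEM + 10% FBS, 2 h settle, then compound 24 h at 37 °C. Luminescence after 10 min with Amplite reagent.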
ELG1 repair inh – blocks ELG1-dependent DNA repair in HEK293T cells; 330,000 tested, 2.3% active; HEK293T ELG1-luciferase reporter, luminescence, 16 h; DNA damage induced by 5-fluorouridine; Potency, µM (doses to about 46.1 µM), most hits filed as inhibitors; further: nearly all actives have a fitted effect of over 55% in size
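Step one: seed 2,000 cells per well. Step two: pin-transfer compound or DMSO alongside 5-fluorouridine. Step three: incubate 16 hr, 37 °C, 5% CO2. Step four: add ONE-Glo, wait 30 min, read luminescence.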
SMN2 splice enh – enhancers of SMN2 splice variant expression | AID 1458 | HEK293 SMN2-luciferase splicing reporter, luminescence, 30-36 h | 210,000 tested, 2.8% active | Potency, µM (titrated, usually from 46.1 µM), usual class: activators; further: nearly all actives have a fitted effect of over 55% in size
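HEK293 cells carry an SMN2 minigene-luciferase reporter in which exon 7 inclusion puts luciferase in frame. Cells were seeded at 2000 cells/well, attached for 10-12 hours, then exposed to compounds for 30-36 hours at 37C before ONE-Glo luminescence.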
Rab9 promoter act – activators of Rab9 promoter; Huh7 Rab9 promoter-luciferase reporter, luminescence, 24 h; Potency, µM (highest dose often 9.22 µM), usual class: activators; 320,000 tested, 2.8% active; AID 485297; further: nearly all actives have a fitted effect of over 60% in size
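Quantitative HTS format; Huh7 Rab9-luciferase reporter cells (1500/well) receive compound 2 h post-plating, incubate 24 h at 37 °C, then get luciferase reagent for 10 min before luminescence reading.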
ELG1 genotox – genotoxicity induction in ELG1-luciferase HEK293T cells | AID 504466 | HEK293T ELG1-luciferase reporter, luminescence, 16 h | Potency, µM (top dose mostly 46 µM), usual class: activators | 330,000 tested, 1.3% active; further: nearly all actives have a fitted effect of over 60% in size
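DMSO vehicle served as control against compound-treated ELG1-luciferase HEK293T cells; exposure lasted 16 hr at 37 °C and 5% CO2, followed by ONE-Glo luminescence detection after 30 min.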
FLuc modulator – inhibits or activates purified firefly luciferase, miR-21 counter-screen; P08659; purified FLuc, Km substrates, luminescence inhibition; Potency, µM (titrated, usually from 57.5 µM), most hits filed as inhibitors; 360,000 tested, 6.9% active; AID 588342; further: nearly all actives have a fitted effect of over 55% in size
Target sequence (P08659 whole entry, looked up): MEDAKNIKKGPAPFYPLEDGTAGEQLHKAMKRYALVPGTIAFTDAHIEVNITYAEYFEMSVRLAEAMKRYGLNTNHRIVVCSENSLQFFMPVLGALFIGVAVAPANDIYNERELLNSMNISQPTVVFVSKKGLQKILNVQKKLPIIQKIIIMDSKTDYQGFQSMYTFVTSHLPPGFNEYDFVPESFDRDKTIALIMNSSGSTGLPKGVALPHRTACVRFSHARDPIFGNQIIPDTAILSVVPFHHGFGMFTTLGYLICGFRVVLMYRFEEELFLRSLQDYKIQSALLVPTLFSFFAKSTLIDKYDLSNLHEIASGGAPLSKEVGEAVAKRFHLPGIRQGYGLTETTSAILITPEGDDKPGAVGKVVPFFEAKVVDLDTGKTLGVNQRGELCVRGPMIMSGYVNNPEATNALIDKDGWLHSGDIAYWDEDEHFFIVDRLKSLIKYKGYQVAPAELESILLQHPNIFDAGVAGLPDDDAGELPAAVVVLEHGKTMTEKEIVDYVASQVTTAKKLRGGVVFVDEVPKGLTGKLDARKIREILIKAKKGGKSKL
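Purified P. pyralis luciferase (10nM final) with 10uM D-luciferin and 10uM ATP (Km levels) in 50mM Tris acetate pH 7.5, 10mM Mg acetate, 0.01% Tween-20, 0.05% BSA; qHTS 6-point titration, ~60 µM downward; luminescence read.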
Numbers stand for hits; [ ] = dose if it differs, or a comment. Compounds with a hit are over-represented: about 9.4% of the library has one in this group of screens. The call rests on the fitted dose curve; in most records, active means well fitted curve in the direction sought with a large enough effect; inconclusive means small, poorly fitted or top-dose-only effect, or another doubt; inactive means no such curve, though single readings can be large; an effect the other way counts as inactive or inconclusive.

`Cc1ccc(-n2nc(C(=O)N(C)Cc3ccccc3)c3c4ccccc4n(C)c3c2=O)cc1` gave SMN2 splice enh inactive and FLuc modulator inactive.
CCCCC(CC)CNC(=O)c1ccc2c(=O)n(CCOC)c(=O)[nH]c2c1 (stereo not given) was read as SMN2 splice enh 3.98µM and FLuc modulator inactive.
COc1ccc(CN(C)C(=O)COC(=O)c2cc([N+](=O)[O-])ccc2N2CCCC2)c(OC)c1OC was read as ELG1 repair inh 14.6µM and ELG1 genotox inactive.
COc1ccc(C2=NOC(CNC(N)=S)C2)cc1 (stereo not given) was read as NPC1 prom act 1µM, ELG1 repair inh inconclusive, SMN2 splice enh 13µM, Rab9 promoter act 0.71µM, ELG1 genotox inactive and FLuc modulator 11µM.
Screening COCCNC(=O)/C(C#N)=C/c1ccc(SC)cc1 returned NPC1 prom act inactive, ELG1 repair inh inconclusive, SMN2 splice enh inactive, Rab9 promoter act inactive, ELG1 genotox inconclusive and FLuc modulator 19µM.
COc1ccc(-c2cn(-c3ccc(C)cc3)c(S(=O)(=O)CC(=O)Nc3ccccc3)n2)cc1 was read as SMN2 splice enh 13µM and FLuc modulator inconclusive.
For CCc1nnc2sc(-c3ccc(NC(=O)c4ccco4)cc3)nn12 the results were NPC1 prom act inactive, ELG1 repair inh inactive, SMN2 splice enh inactive, Rab9 promoter act inactive, ELG1 genotox inactive and FLuc modulator inactive.
Screening COc1ccc(C(=O)Cc2cc3ccccc3oc2=O)cc1 returned NPC1 prom act 3.55µM, ELG1 repair inh inconclusive, Rab9 promoter act inconclusive, ELG1 genotox inconclusive and FLuc modulator 12µM.
`COc1cccc(/C=N\NC(=O)Cn2nnc3ccccc32)c1O` gave NPC1 prom act inactive, ELG1 repair inh inactive, Rab9 promoter act inactive, ELG1 genotox inconclusive and FLuc modulator 17µM.
CCc1nc2oc3ccccc3c(=O)c2c(=O)n1-c1ccc(C)cc1 was read as NPC1 prom act inactive, ELG1 repair inh inconclusive, Rab9 promoter act inactive, ELG1 genotox inconclusive and FLuc modulator 17µM.
`C[C@H](NC(=O)c1ccccc1)C(=O)Nc1nc(-c2ccccn2)cs1` gave NPC1 prom act inactive, ELG1 repair inh 7.3µM, SMN2 splice enh inactive, Rab9 promoter act inactive, ELG1 genotox inactive and FLuc modulator inactive.
For CC(=O)[C@@H](C)CCO[C@@]1(C)OCC[C@@H]1C the results were SMN2 splice enh inactive[9.22 µM].
For Cc1nc2ccc(-c3ccccc3)cc2o1 the results were NPC1 prom act inactive, ELG1 repair inh inconclusive, SMN2 splice enh inactive, Rab9 promoter act inactive, ELG1 genotox inactive and FLuc modulator 17µM.
Screening Cc1cccc(CC(C)NC(=O)CCc2nnc(-c3ccccc3)o2)n1 (stereo not given) returned NPC1 prom act inactive, ELG1 repair inh inactive, Rab9 promoter act inactive, ELG1 genotox inactive and FLuc modulator inactive.
For COc1ccc(N(CC(=O)Nc2cccc(C(C)=O)c2)S(=O)(=O)c2ccccc2)c(OC)c1 the results were SMN2 splice enh inactive and FLuc modulator inactive.
For C/C(=N\Nc1ccc(Cl)c(C(=O)O)c1)c1cccc([N+](=O)[O-])c1 the results were NPC1 prom act inconclusive, ELG1 repair inh inconclusive, Rab9 promoter act inconclusive, ELG1 genotox inactive and FLuc modulator 19µM.
O=C(CCCn1c(=O)c2ccccc2n(Cc2ccc(F)cc2Cl)c1=O)NCCc1ccc(Cl)cc1 was read as SMN2 splice enh inactive and FLuc modulator inactive.
Screening Cc1cccc(CN2C(=O)c3ccccc3S(=O)(=O)c3ccc(C(=O)N4CCN(c5cc(C)ccc5C)CC4)cc32)c1 returned SMN2 splice enh inactive and FLuc modulator inactive.
`COc1ccc(CNc2nc3c(c(=O)n(Cc4ccc(Br)cc4)c(=O)n3C)n2C)cc1` gave NPC1 prom act inactive, ELG1 repair inh inconclusive, SMN2 splice enh inactive, Rab9 promoter act inactive, ELG1 genotox inactive and FLuc modulator inactive.
Screening COc1cc(/C=N/Nc2ccc(Cl)nn2)cc(OC)c1O returned NPC1 prom act inactive, ELG1 repair inh inactive, Rab9 promoter act inactive, ELG1 genotox inactive and FLuc modulator 13µM.
For CC1CCN(c2nc3ccc(C(=O)NC(C)C)cc3s2)CC1 the results were SMN2 splice enh 0.794µM and FLuc modulator 1.69µM.
COc1n[nH]c(C(=O)Nc2nc3ccccc3s2)c1[N+](=O)[O-] was read as NPC1 prom act inconclusive, ELG1 repair inh inconclusive, SMN2 splice enh 11µM, Rab9 promoter act inconclusive, ELG1 genotox 16µM and FLuc modulator 15µM.
O=C(Nc1ccccc1C(=O)O)c1cccc(NC(=O)c2ccco2)c1 was read as NPC1 prom act inactive, ELG1 repair inh inconclusive, Rab9 promoter act inactive, ELG1 genotox inactive and FLuc modulator 15.1µM.
For Cc1ccc(-c2csc(NC(=O)c3ccccc3F)c2C(=O)O)cc1 the results were NPC1 prom act inconclusive, ELG1 repair inh inconclusive, Rab9 promoter act inactive[1.84 µM], ELG1 genotox inactive and FLuc modulator 21µM.
Screening O=C(/C=C/c1ccccc1[N+](=O)[O-])N1CCCCC1 returned NPC1 prom act inactive, ELG1 repair inh inactive, SMN2 splice enh inactive, Rab9 promoter act inactive, ELG1 genotox inactive and FLuc modulator inactive.
For COc1ccc(-c2noc(CCCC(=O)O)n2)cc1 the results were NPC1 prom act inactive, ELG1 repair inh inconclusive, SMN2 splice enh inactive, Rab9 promoter act inactive, ELG1 genotox inactive and FLuc modulator 11µM.
For CCn1cc(C(=O)NCc2ccc3c(c2)OCO3)c(=O)c2cc(S(=O)(=O)N(C)C)ccc21 the results were NPC1 prom act inactive, ELG1 repair inh 16µM, SMN2 splice enh inactive, Rab9 promoter act inactive, ELG1 genotox inactive and FLuc modulator inactive.
For Cn1cc(C(=O)NCc2ccccc2)c(=O)c2cc(S(=O)(=O)N3CCOCC3)ccc21 the results were SMN2 splice enh inactive and FLuc modulator inactive.
`CCOc1ccc(Nc2nc3ccccc3n3c(CC)nnc23)cc1` gave SMN2 splice enh inactive and FLuc modulator inconclusive.
`COC(=O)c1ccccc1NC(=S)N(Cc1ccc2c(c1)OCO2)Cc1cc2cc(C)ccc2[nH]c1=O` gave NPC1 prom act inactive, ELG1 repair inh 6.51µM, SMN2 splice enh inactive, Rab9 promoter act inactive, ELG1 genotox inactive and FLuc modulator inactive.
Screening COc1cc(/C=C/C(=O)NC(=O)c2ccccc2O)ccc1OC(C)=O returned NPC1 prom act inconclusive, ELG1 repair inh inconclusive, Rab9 promoter act inconclusive, ELG1 genotox inconclusive and FLuc modulator 3µM.
CCn1cc(C(=O)NCCCN(C)c2ccccc2)c(=O)c2cc(S(=O)(=O)N(C)C)ccc21 was read as NPC1 prom act inactive, ELG1 repair inh inconclusive, SMN2 splice enh inactive, Rab9 promoter act inactive, ELG1 genotox inactive and FLuc modulator inactive.

Screening data deposited in PubChem BioAssay by National Center for Advancing Translational Sciences (NCATS).
